# DRD3 antagonist: antagonists of human D3 dopamine receptor; P35462; D3R cells, DiscoveRx beta-arrestin luminescence, antagonist mode; hits give low values; max response, negative = inhibition, %; hit rate 2.5% among 360,000; AID 652054; in the data active = max response below about -50%; inconclusive = no clear call, values can overlap the other calls; note: % is set by controls: 0 for no effect and ±100 for the full control effect
# Target sequence (P35462 whole entry, looked up): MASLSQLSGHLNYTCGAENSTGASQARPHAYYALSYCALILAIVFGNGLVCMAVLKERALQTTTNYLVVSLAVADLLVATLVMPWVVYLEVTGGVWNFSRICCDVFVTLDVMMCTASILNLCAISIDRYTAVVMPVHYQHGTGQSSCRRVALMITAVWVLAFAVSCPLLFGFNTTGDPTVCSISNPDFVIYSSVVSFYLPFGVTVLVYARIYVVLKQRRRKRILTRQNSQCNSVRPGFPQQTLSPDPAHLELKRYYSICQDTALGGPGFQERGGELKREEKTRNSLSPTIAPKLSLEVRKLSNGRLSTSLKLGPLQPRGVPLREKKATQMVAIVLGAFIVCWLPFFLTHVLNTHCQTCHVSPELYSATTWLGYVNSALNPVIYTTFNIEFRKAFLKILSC
#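 Cells plated overnight at 1500 cells/well, then exposed to library compounds with dopamine controls for 90 minutes at 37 degrees C. DiscoveRx reagent added for 30–60 minutes at room temperature; luminescence read, quantitative HTS format.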
# D1 potentiator: human D1 dopamine receptor positive modulation. HEK293 TREx D1 cells, calcium flux, dopamine EC20 potentiation. potentiation, % at 10 µM. hit rate 0.036% among 360,000. AID 504651; in the data active = potentiation above about 30%; note: 0% is about no effect
# DRD3 agonist: agonists of human D3 dopamine receptor; P35462; D3R DiscoveRx beta-arrestin cells, luminescence, 90 min; max activation, %; hit rate 0.58% among 410,000; in the data active = max activation above about 30%; note: 0% is about no effect
#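 Agonist mode: compounds and dopamine controls were applied to plated cells for 90 min at 37 degrees C after an overnight attachment at 1500 cells/well. Luminescent read-out followed 30 - 60 minutes at room temperature with DiscoveRx detection reagent.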
# D1 agonist: human D1 receptor agonism. P21728. HEK293 T-REx D1 cells, calcium flux, agonist mode. activation, % at 2 µM. hit rate 1% among 360,000. AID 504660; in the data active = activation above about 30%; note: 0% is about no effect
#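 Inducible HEK293 T-REx D1 cells, force-coupled to calcium signalling, were plated at 4000 cells/well with tetracycline and held overnight at 30 C. After no-wash calcium dye loading, compound-evoked calcium rise over 180 s flagged agonists.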
# D1 antag: antagonists of human D1 dopamine receptor | P21728 | hit rate 3.2% among 360,000 | HEK293 TREx D1 cells, calcium flux, dopamine EC80; hits give low values | activity change, negative = inhibition, % at 10 µM | AID 504652; in the data active = activity change below about -30%; note: % is set by controls: 0 for no effect and ±100 for the full control effect
#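 Kinetic fluorescence of a calcium dye serves as the read-out. D1-expressing Hek293 Trex cells, induced overnight at 30 C, are exposed to compound for 180 s before an EC80 dopamine addition, then read 180 s further.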
# * marks the source's active call; other numbers are inactive results; ? = inconclusive; . = not tested or not shown; + = active, no number. In the library only some 6% were active in any assay of this set; here they are far more common.
SMILES,DRD3 antagonist,D1 potentiator,DRD3 agonist,D1 agonist,D1 antag
O=C1c2cc(S(=O)(=O)NCCCO)ccc2-c2ccc(S(=O)(=O)NCCCO)cc21,-50.8*,-8.8,2.0,-2.2,-6.8
Cc1[nH]c2ccccc2c1CN1CCC(Cc2ccccc2)CC1,?,0.8,-24.4,90.1*,-62.5*
COc1ccc(C(=O)Nc2ccc(-c3n[nH]c(=S)o3)cc2)cc1OC,-4.3,-8.6,-0.5,2.9,6.3
CC(C)/C=N/Nc1nc(-c2ccc(Br)cc2)cs1,11.0,-2.1,1.9,0.2,-45.6*
Cc1sc(NC(=O)C2CCCCC2C(=O)O)c(C(N)=O)c1-c1ccccc1 (stereo not drawn),-13.3,4.5,-4.7,3.4,8.0
CCOC(=O)c1c(C)[nH]c(C2=NNC(=Nc3ccccc3)SC2)c1C,14.5,-2.4,-0.2,-0.1,-11.0
O=C(Nc1ccc(N=Nc2ccccc2)cc1)c1ccccc1Cl,-11.1,-6.2,-5.1,2.1,-7.9
CC1(C)Cc2c(ccc3ccccc23)/C(=C/C#N)N1,+,-6.4,-12.5,1.5,4.2
CCN1CCN(C(c2ccc(SC)cc2)c2c(O)cc(C)n(Cc3ccco3)c2=O)CC1 (stereo not drawn),.,-2.4,-9.4,-2.1,2.7
O=C1NCCCC1C(=O)N/N=C/c1cccc([N+](=O)[O-])c1 (stereo not drawn),6.3,-1.1,3.0,1.0,-15.6
Cn1c(O)c(/C=C2\C=NN=C2c2ccccc2)sc1=S,-21.0,-7.0,-2.3,3.0,-34.7*
Cc1ccc(OCC(=O)NNC(=S)NC(=O)c2ccc(Br)o2)c(C)c1,5.6,2.1,3.0,41.3*,-13.5
Cc1ccc(NC(=O)CN(C)S(=O)(=O)c2ccc3c(c2)CCC(=O)N3)c(C)c1,.,-2.8,-0.1,0.5,-9.8
CN(C)S(=O)(=O)c1ccc2c(c1)N(CC(=O)N1CCN(c3cccc(Cl)c3)CC1)CCS2,.,1.2,-9.6,6.3,2.4
Cc1ccc(S(=O)(=O)NC(=O)c2ccc(Br)o2)cc1,8.3,-6.2,53.5*,-1.4,-13.1
COc1cccc(NC(=S)N(CCCN2CCOCC2)C(C)c2cc3ccccc3o2)c1 (stereo not drawn),-54.6*,-3.5,-20.1,6.8,4.0
COc1cccc(Cn2c(=O)n(-c3cccc(Cl)c3C)c(=O)c3c4c(sc32)CN(C(C)=O)CC4)c1,.,-2.1,0.8,-0.2,6.8
CC(C)CCOP(=O)(c1ccc(N(C)C)cc1)C(Nc1ccccc1)c1ccc(N(C)C)cc1 (stereo not drawn),?,1.7,-10.9,0.5,11.7
N#Cc1ccccc1CN1C(=O)c2ccccc2Sc2ccc(C(=O)OCc3ccco3)cc21,.,-3.5,-7.6,10.7,1.9
COCCNC(=O)c1ccc2c(c1)S(=O)(=O)c1cc(Cl)ccc1C2=O,19.7,-2.0,5.7,0.2,-17.2
COC(=O)c1ccc(S(=O)(=O)NC(C)(C)C)n1C,-3.6,1.4,10.1,1.8,-36.8*
COc1ccc(-c2nc3ccc(NS(=O)(=O)c4ccc(C)cc4)cc3o2)cc1,.,-1.2,16.9,5.0,2.7
O=C(CCNC(=O)Cn1ccc2ccccc2c1=O)NCCCN1CCN(c2ccc(F)cc2)CC1,?,-19.0,-15.8,0.6,-51.1*
CCCCCCCCCCCCCCNCCO,.,.,6.7,.,.
O=C(Cn1c(=O)n(-c2ccc(F)cc2)c(=O)c2sc3ccccc3c21)NC1CCCCC1,.,0.9,-6.3,0.2,2.8
SMILES,DRD3 antagonist,D1 potentiator,DRD3 agonist,D1 agonist,D1 antag
Cc1ccc(Cn2c(CNS(=O)(=O)c3ccc(Cl)s3)nc3cccnc32)cc1,.,-3.5,-19.2,2.0,8.7
Cc1cccc(Nc2ncnc(N)n2)c1,8.9,-6.0,7.6,1.7,-32.6*
CN(C)c1ccc(C(=O)NCc2ccc3c(c2)CCN3C(=O)c2ccccc2)cc1,.,-1.8,0.8,1.3,-8.9
COc1ccc(-c2nc3cc(NC(=O)c4ccc(C)cc4)ccc3o2)cc1Cl,.,-2.0,-7.6,-0.1,-13.5
O=C(Nc1ccc2c(c1)OCCO2)C1CCN(C(=O)c2ccc(Br)cc2)CC1,7.1,4.8,5.8,1.6,-2.5
N#CCSc1ncnc2ccccc12,-54.6*,2.2,-3.5,3.0,-6.7
COc1ccccc1CNC(=O)c1ccc(C)s1,-3.2,-4.8,3.9,-0.6,-46.3*
CC(C(=O)Nc1ccc2c(c1)OCCO2)c1ccc([N+](=O)[O-])cc1 (stereo not drawn),-1.3,3.9,-2.8,101.2*,-51.0*
Cc1cc(C(=O)N/N=C/c2sccc2C)no1,-12.8,-3.4,-23.8,4.3,-2.5
COc1ccc(Cl)cc1S(=O)(=O)N1CCN(CC(=O)Nc2ccccc2C(F)(F)F)CC1,.,0.8,14.2,1.2,15.0
COc1ccc(CCNC(=O)c2ccc(Cl)c(S(=O)(=O)N3CCCC3)c2)cc1,10.2,-0.9,3.9,8.0,-50.5*
Cc1ccccc1CNC(=O)CCC(=O)N1CCSc2ccccc21,.,-1.5,-2.0,3.3,2.8
O=C(NCCOCCn1c(=O)oc2ccccc21)Nc1ccc(F)cc1F,.,-0.6,-8.5,-1.7,-7.1
COc1cccc(NS(=O)(=O)c2ccc3c(c2)NC(=O)C(C)S3)c1 (stereo not drawn),10.1,6.9,3.2,12.8,-0.4
CCN(CC)C(C(=O)Nc1ccc(C(C)C)cc1)c1ccc2c(c1)OCO2 (stereo not drawn),-54.1*,11.3,0.6,4.1,12.6
CC1(C(=O)NC2CCN(Cc3ccccc3)CC2)CCN1CCc1ccccc1 (stereo not drawn),-85.2*,.,-21.4,.,.
Nc1nc(-c2ccc(-c3ccccc3)cc2)cs1,-22.9,-5.8,-5.5,0.5,-46.7*
Cc1ccc(CCNC(=O)c2ccc3c(c2)N(Cc2ccccc2F)C(=O)c2ccccc2S3=O)cc1 (stereo not drawn),.,-2.8,2.6,6.7,-7.0
CCN(CC(=O)Nc1ccc(NC(C)=O)cc1)C(=O)CCN1C(=O)C2CC=CCC2C1=O (stereo not drawn),-9.9,-4.5,-13.2,2.8,-43.9*
COc1ccc(C(=O)C2CCCN(Cc3cccn3-c3ccc(Cl)cn3)C2)c(OC)c1 (stereo not drawn),1.6,-3.0,-4.8,33.3*,-6.7
CSc1nnc(N2C(=O)C(O)=C(C(=O)c3ccco3)C2c2ccccc2)s1 (stereo not drawn),4.2,2.6,1.5,99.7*,18.7
CCOC(=O)C1=C(C)N=c2s/c(=C\c3ccc(OC(C)=O)c(OCC)c3)c(=O)n2C1/C=C/c1ccccc1 (stereo not drawn),-56.3*,-0.7,-5.4,3.7,1.9
COc1ccc(C(=O)c2cnc3cc4c(cc3c2C)OCO4)cc1,22.5,0.6,13.6,-0.3,-30.2*
CC(=O)N1CCc2cc(S(=O)(=O)NC(Cc3ccccc3)C(=O)Nc3cccc(C)c3)ccc21 (stereo not drawn),.,-2.5,-14.4,2.3,-37.6*
Nc1nc(NCCO)nc(N2CCCCCC2)c1[N+](=O)[O-],-0.1,0.9,0.3,3.4,-1.0

# Bioassay records from PubChem.
